We go through 40 compounds from PubChem BioAssay (NCI).

Structures are written as SMILES. The panel holds about 83,000 compounds, 20% with a hit somewhere; the sample as a whole holds those more often.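 Values shown are percent growth following 48 h exposure of cells in 96-well plates to a single concentration of compound; below 10 was considered active.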 Values without a mark were called inactive. Activity calls are given as the source filed them.

This assay concerns MDA-MB-468 breast. The experiment in a line: NCI-60 one-dose screen, 48 h (100 = growth as untreated, 0 = no growth, -100 = all killed). Particulars: 10 µM unless noted.
For the compound `CNC(=O)OC1C(O[C@H]2C[C@H]3[C@@H]4CC=C5C[C@@H](O)CC[C@]5(C)[C@H]4CC[C@]3(C)[C@H]2[C@H](C)C(=O)CCC(C)C)OCC(O)C1OC1OCC(O)C(O)C1OC(=O)c1ccc(OC)cc1` (stereo not given in full), the growth was -0.149% (active).
For `CC(CCc1ccc(Cl)c(Cl)c1)NCc1ccc(C(C)(C)C)cc1` (stereo not given) the value was 30.8%.
For `O=C(NCc1ccco1)Nc1c(Cl)cc(Cl)cc1Cl` the value was 87.8%; for `C#COc1cccc(Nc2ncnc3cc(NC(=O)[C@H](C)Cl)ccc23)c1`, -11.4% [6.25 µM] (active).
For `Clc1ccc(-c2nnc(-c3ccco3)o2)cc1` the value was 100%; for `Cc1cn(-c2cc(NC(=O)c3cncc(C#Cc4cnc5ccc(OCCCS(C)(=O)=O)nn45)c3)cc(C(F)(F)F)c2)cn1`, -22.5% (active); for `C#Cc1nc(/C=C/C(=O)NO)cs1`, 51.7%.
In the case of `COc1ccccc1NC(=O)COc1ccc(/C=C2/Oc3cc4occc4c(OC)c3C2=O)cc1OC`, the growth was 102%.
For `CCc1nc(N)nc(N)c1C#CC(C)c1cc(-c2ccnc(C)c2)c2oc(C)nc2c1` (stereo not given) the value was -20.6% (active); for `CCCCCCCCCc1ccc(OC(C)=O)cc1`, 104%; for `O=C(NNC(=O)c1nc2cc(F)ccc2n2cccc12)c1cnccn1`, 22.2%.
For `C=CCn1c(C)nc2cc(Nc3nc(Nc4ccc5nc(C)n(CC=C)c5c4)nc4ccccc34)ccc21`, the growth is 118%.
With `COc1cc(OC)c(NC(=O)C(Sc2nc(C)cc(C)c2C#N)c2ccccc2)cc1Cl` (stereo not given), the growth was 93.6%.
For `C#Cc1ccc(NC(=O)Cc2ccc(/C=C/C(=O)c3nccn3C)cc2)cc1` the value was 33.8%; for `C#CCOc1cccc(Nc2ncnc3c(NC(=O)CCl)cccc23)c1`, -66.7% (active).
For `O=S(=O)(NCCCNc1nccc(-c2c(-c3ccc(F)cc3)nc3sccn23)n1)c1ccc(F)cc1` the value was 50.5%.
The value for `C=C1C(=O)O[C@H]2[C@H]1CC/C(Cn1cc(-c3cc(C)c(C)cc3C)nn1)=C\CC[C@@]1(C)O[C@@H]21` was -75.6% (active); that for `CCn1c2ccc(/C=N/N(C)S(=O)(=O)CCN(C)C)cc2c2cc(/C=N/N(C)S(=O)(=O)CCN(C)C)ccc21` was 40.4%; that for `C=CCn1c(SCC(=O)Nc2ccc(C(=O)/C=C/c3ccccc3)cc2)nnc1-c1ccc(OC)c(OC)c1` was 59.5%.
For `CCCCCCCCN(CCCCCCCC)CCCCCCNc1cc(OC)cc2cccnc12`, the growth is 68.2%.
The value for `C=CC(=O)OCCCCCCCC` was 106%.
For `COc1ccc(NC(=O)c2ccc(-c3ccccc3)cc2)c(C(N)=O)c1` the value was 109%; for `CC(=O)N1c2ccccc2NC2=C(C(=O)N(C)C2(C)C)C1C` (stereo not given), 19.2%.
In the case of `c1cc(C2=N[C@@H]3c4ccccc4C[C@@H]3O2)nc(C2=N[C@@H]3c4ccccc4C[C@@H]3O2)c1`, the growth is 95.8%.
Regarding `CN1CCN(C(=O)[C@]23CCC(C)(C)C[C@@H]2C2=CC[C@@H]4[C@@]5(C)Cc6c([nH]c7ccccc67)C(C)(C)[C@@H]5CC[C@@]4(C)[C@]2(C)CC3)CC1`, the growth was 98%.
Consider `O=C(Nc1ccc(F)cc1)Nc1ccc(CCO)cc1`, for which the growth is 105%.
For `CN1CCN(C(=O)[C@]2(C)CC[C@]3(C)CC[C@]4(C)C(=CC(=O)[C@@H]5[C@@]6(C)CCC(=O)NC(C)(C)[C@@H]6CC[C@]54C)[C@@H]3C2)CC1` the value was 101%; for `Clc1ccc(CCC(Cn2ccnc2)Sc2c(Cl)cccc2Cl)cc1` (stereo not given), 36.9%; for `CCc1ccc2c(c1)N(CCO)C1=C(C(=O)OC1)C2c1ccccc1` (stereo not given), 104%.
For `CC(=O)c1ccc(NC(=O)CSc2nnc(-c3cc(-c4ccc(Cl)cc4)nc4ccccc34)o2)cc1` the value was 115%.
For `CC(C)(C)Nc1nc2c(OCCc3ccccc3)cccn2c1-c1ccc([N+](=O)[O-])cc1` the value was -19.5% (active).
In the case of `COc1ccc(-c2cc(-c3cccnc3)nc3sc4c(Cl)nnnc4c23)cc1OC`, the growth was 80.1%.
For the compound `[2H]C([2H])([2H])Oc1c(F)cccc1/C=C/C(=O)/C=C(O)/C=C/c1cccc(F)c1OC([2H])([2H])[2H]`, the growth was 98.3%.
The value for `Nc1c(C(=O)Nc2cccc3ccccc23)sc2nc3c(cc12)CCCCC3` was 37.1%; that for `COc1cc(OC)c2sc(-c3ccc(-n4cncc4-c4cc(OC)c(OC)c(OC)c4)cc3)nc2c1` was 43.5%; that for `COc1ccc(C/C(C)=C(\c2ccc(Cl)cc2)c2ccc(OCCN3CCCC3)cc2)cc1` was 70%.
For `CN(Cc1ccccc1)Cc1ccccc1` the value was 92.1%; for `COc1ccc2c(c1)C(=O)c1c-2c(OCCN2CCCCC2)nc2ccc(OC)cc12`, -10.6% (active); for `N#Cc1ccc(O)c(C2=NCC(c3cccc(Oc4ccccc4)c3)O2)c1` (stereo not given), 27%.
For `CCCCCCCCn1ccc2cc(NC(=O)Cn3cc(CN4CCN(CC)CC4)nn3)ccc21` the value was 62.1%.
